Only a selection was taken, and hits are over-represented in it overall.
ALOX12 inhib – qHTS Assay for Inhibitors of 12-hLO (12-human lipoxygenase). Polyunsaturated fatty acid lipoxygenase ALOX12 (Homo sapiens), P18054. AID 1452, 2008. purified 12-hLO, xylenol orange hydroperoxide absorbance. Potency, µM (doses to about 57.1 µM), most hits filed as inhibitors. 150,000 compounds, 0.12% hits; also: nearly all actives have a fitted effect of over 55% in size
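Hydroperoxide output read as Fe(III)-xylenol orange absorbance, 573-to-405 nm ratio, after 30 min reaction with 40 uM arachidonic acid. Enzyme: 150 nM purified human 12hLO, 15 min compound preincubation; 25 mM Hepes pH 7.0, room temperature.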
15-hLO-2 inh – qHTS Assay for Inhibitors of 15-hLO-2 (15-human lipoxygenase 2); Polyunsaturated fatty acid lipoxygenase ALOX15B (Homo sapiens), O15296; purified 15hLO-2, xylenol orange hydroperoxide absorbance; Potency, µM (titrated, usually from 57.1 µM), actives largely listed as inhibitors; 110,000 compounds, 0.56% hits; AID 881, 2007; also: nearly all actives have a fitted effect of over 60% in size
Target sequence (O15296 whole entry, looked up): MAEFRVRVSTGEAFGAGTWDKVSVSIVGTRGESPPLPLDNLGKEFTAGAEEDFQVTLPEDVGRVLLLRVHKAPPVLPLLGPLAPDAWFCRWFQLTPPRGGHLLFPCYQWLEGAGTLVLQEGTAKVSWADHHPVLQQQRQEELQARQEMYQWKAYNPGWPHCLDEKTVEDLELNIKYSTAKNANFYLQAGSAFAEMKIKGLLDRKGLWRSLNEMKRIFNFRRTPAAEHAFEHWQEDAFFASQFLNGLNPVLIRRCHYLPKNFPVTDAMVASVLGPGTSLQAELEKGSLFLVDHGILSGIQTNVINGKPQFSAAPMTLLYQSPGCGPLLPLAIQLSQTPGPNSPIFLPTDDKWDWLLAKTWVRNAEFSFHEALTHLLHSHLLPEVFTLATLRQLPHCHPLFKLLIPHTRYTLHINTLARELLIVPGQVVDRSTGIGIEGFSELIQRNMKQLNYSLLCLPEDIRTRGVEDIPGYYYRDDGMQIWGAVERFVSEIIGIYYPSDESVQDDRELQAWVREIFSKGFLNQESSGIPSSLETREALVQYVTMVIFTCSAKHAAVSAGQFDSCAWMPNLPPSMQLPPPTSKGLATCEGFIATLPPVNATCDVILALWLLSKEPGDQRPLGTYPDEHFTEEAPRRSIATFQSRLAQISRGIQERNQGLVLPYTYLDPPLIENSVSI
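Enzyme 50 nM, AA 45 uM, 25 mM Hepes pH 7.5 + 0.01% Triton X-100; cpd preinc 15 min RT, rxn 90 min RT; stop/detect with 200 uM XO + 300 uM Fe(II) in 50 mM H2SO4, 30 min; A573/A405.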
Each line names hits and unclear results; the compound was inactive in the other large screens. Calls follow the shape of the dose curve; as a rule, active = well fitted curve in the direction sought with a large enough effect; inconclusive = small, poorly fitted or top-dose-only effect, or another doubt; inactive = no such curve, though single readings can be large; an effect the other way counts as inactive or inconclusive.

S=C(Nc1ccccc1)Nc1nc2ccccc2n1CCOc1ccccc1	ALOX12 inhib 20µM, 15-hLO-2 inh inconclusive
O=[N+]([O-])c1ccc(N/N=C/c2ccc[nH]2)cc1	ALOX12 inhib 6.31µM (no result: 15-hLO-2 inh)
COC(=O)C1=C(C(=O)OC)[C@@H]2N(C)c3ccccc3[C@@]23C[C@@H](C(=O)OC)N(S(=O)(=O)c2ccc4c(c2)OCCN4C)C3=N1	none (no result: 15-hLO-2 inh)
CC1(COc2ccc(C[C@H]3SC(=O)NC3=O)cc2)CCCCC1	none
COc1ccc(-c2nc3cnc(N4CCOCC4)nc3n(Cc3cccs3)c2=O)cc1	none (no result: ALOX12 inhib)
COc1ccc(CNC(=S)Nc2cc(C)ccc2C)cc1	15-hLO-2 inh inconclusive
O=C1S/C(=C\c2ccc(N3CCOCC3)o2)C(=O)N1Cc1c(F)cccc1Cl	15-hLO-2 inh 6.31µM
C[N+]1=C(/C=C/Nc2ccccc2Cl)C(C)(C)c2ccccc21	none (no result: 15-hLO-2 inh)
O=C(O)c1cc(S(=O)(=O)Nc2cccc(Cl)c2)ccc1O	none (no result: 15-hLO-2 inh)
COc1cccc(CC(=O)N2CCc3nc(-c4ccc(OC)cc4C)c4c(c3C2)CO[C@@H](c2ccccc2)C4)c1	none (no result: 15-hLO-2 inh)
CCCCCCCCCCCC1=C(O)C(=O)C=C(O)C1=O	ALOX12 inhib 8.91µM, 15-hLO-2 inh 31.6µM
CC(=O)Nc1nc2ccccc2n1CCOc1ccccc1	none
COc1ccc(CNC(=S)Nc2ccccc2C)cc1	none
COC(=O)c1ccc2c(c1)C(C)(C)C(/C=C/c1ccccc1O)=[N+]2C	ALOX12 inhib 14.1µM, 15-hLO-2 inh 15.8µM
CC1CCN(c2ccc(NC(=S)NC(=O)c3ccc(-c4cccc([N+](=O)[O-])c4)o3)cc2)CC1	15-hLO-2 inh inconclusive
CCCCCCCC[N+](CCCCCCCC)(CCCCCCCC)CCCCCCCC	ALOX12 inhib inconclusive, 15-hLO-2 inh 31.6µM
CCCCC[C@H](O)/C=C/[C@H]1OC(O)C[C@H](O)[C@@H]1C/C=C\CC(=O)O (stereo not given in full)	none (no result: 15-hLO-2 inh)
CCOc1cc(NC(=S)Nc2ccccc2)c(OCC)cc1NC(=O)c1ccc(OC)cc1	15-hLO-2 inh 25.1µM
CC(=O)Nc1ccc(N2CCN(C(C)=O)CC2)cc1	none
CC1CCN(c2ccccc2NC(=S)NC(=O)c2ccc(-c3cccc([N+](=O)[O-])c3)o2)CC1	15-hLO-2 inh 15.8µM
COc1ccc(CCNC(=S)Nc2cccc(C)c2C)cc1	ALOX12 inhib inconclusive, 15-hLO-2 inh 25.1µM
C[C@@H](Cc1ccccc1)Nc1ncnc2c1ncn2[C@@H]1O[C@@H](CO)[C@H](O)[C@@H]1O	ALOX12 inhib inconclusive
C=CC(=O)OCCCCCCOC(=O)C=C	none
CC(C)[C@H]1C(=O)C(C(N)=O)=C(O)[C@]2(O)C(=O)C3=C(O)c4c(O)ccc(N(C)C)c4C[C@H]3C[C@@H]12	none
O=[N+]([O-])c1ccc(N/N=C/c2c[nH]c3ccccc23)cc1	15-hLO-2 inh inconclusive
COc1ccc(S(=O)(=O)/N=C2/C=CC(=O)C(C)=C2C)cc1	15-hLO-2 inh 12.6µM
O=C1S/C(=C/c2ccc(N3CCOCC3)o2)C(=O)N1Cc1c(F)cccc1Cl	15-hLO-2 inh inconclusive
Cc1ccc(C(=O)NCc2ccc(N3CCN(C(=O)OC(C)(C)C)CC3)cc2)cc1	none
COC(=O)C(C(=O)OC)[C@@H]1c2ccccc2[C@H]2C(=C[C@@H](C)[C@H]3C(=O)N(c4ccccc4)C(=O)[C@H]32)N1C(=O)OC	none (no result: 15-hLO-2 inh)
Cc1ccccc1C1CC(=O)Oc2cc(C)c(Cl)c(C)c21 (stereo not given)	none
CCOc1cc(NC(=S)Nc2cccc(OC)c2)c(OCC)cc1NC(=O)c1ccc(C)cc1	15-hLO-2 inh inconclusive
COC(=O)N1C(/C=C/c2ccc3c(c2)OCO3)=Cc2ccccc2C1CC(C)=O (stereo not given)	none (no result: 15-hLO-2 inh)
COc1ccc(CCNC(=S)Nc2cc(C)ccc2C)cc1	ALOX12 inhib 7.94µM, 15-hLO-2 inh 25.1µM
CCCCCCc1c(O)c2ccccc2[nH]c1=O	none
Cc1cc(C)c2c(=O)n(CC(=O)N3CCC(Cc4ccccc4)CC3)sc2n1	none (no result: 15-hLO-2 inh)
C=CCN1c2ccccc2[C@]23C[C@@H](C(=O)OC)N(S(=O)(=O)CCCC)C2=NC(C(=O)OC)=C(C(=O)OC)[C@H]13	none (no result: 15-hLO-2 inh)
CC(=O)N1CCN(c2ccc(NCc3ccc(C)cc3)cc2)CC1	ALOX12 inhib 17.8µM, 15-hLO-2 inh 10µM
Cc1cccc(N2CCN(C(=O)Cn3sc4nc(C)cc(C)c4c3=O)CC2C)c1 (stereo not given)	ALOX12 inhib inconclusive, 15-hLO-2 inh 1µM
CC1=C(C)/C(=N\OS(=O)(=O)c2ccc(C)cc2)C=CC1=O	none (no result: 15-hLO-2 inh)
COc1ccccc1CNC(=O)c1cccc(-c2ccccc2OC)n1	none
CCOc1ccc(-c2cc(C(=O)N/N=C/c3ccc(O)c(OC)c3)[nH]n2)cc1	none (no result: 15-hLO-2 inh)
COc1cc([C@@H](O)CO)ccc1OS(=O)(=O)O	none
CCCCCCCCCC(=O)N[C@@H](CN1CCOCC1)[C@@H](O)c1ccccc1	none
C#CC[N+](C)(C)CCCCCCCCCC	none (no result: 15-hLO-2 inh)
CCc1ccc(CNc2ccc(N3CCN(C(C)=O)CC3)cc2)cc1	ALOX12 inhib inconclusive, 15-hLO-2 inh 12.6µM

Screening results (PubChem BioAssay)
